Data: PubChem BioAssay AID1159580 (chemical genetic matrix, 2015)
Screen size: about 5,500 compounds; about 2,000 (36%) were called active. Roughly 18% stayed inconclusive and do not appear here. No stated cut-off is given here; in the data, active means normalized growth mostly below about 0.91 (no sharp cut-off); inconclusive means no clear call, values can overlap the other calls; inactive means mostly above about 0.92. This is one part of the list.

Experiment: chemical genetic growth profiling, strain panel (AID 1159580);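 further: tested at 20 µM; growth read once vehicle control cultures reached saturation at 30 °C; 1 = growth at the plate median or of vehicle wells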
Conditions: growth OD

Measured: normalized growth

Nc1ccc(S(=O)(=O)NC(=O)c2ccccc2)cc1
inactive: S. cerevisiae deletion strains, locus YJR066W, strain TOR1, stronger effect = lower value 0.932 | S. cerevisiae deletion strains, locus YJR075W, strain HOC1, stronger effect = lower value 1.02 | S. cerevisiae deletion strains, locus YKL009W, strain mrt4, stronger effect = lower value 1.02 | S. cerevisiae deletion strains, locus YKL068W, stronger effect = lower value 1.01 | S. cerevisiae deletion strains, locus YKL085W, strain MDH1 (second series), stronger effect = lower value 1 | S. cerevisiae deletion strains, locus YKL085W, strain MDH1, stronger effect = lower value 1 | S. cerevisiae deletion strains, locus YKL160W, strain elf1, stronger effect = lower value 1.01 | S. cerevisiae deletion strains, locus YKL190W, strain CNB1, stronger effect = lower value 1.01 | S. cerevisiae deletion strains, locus YKR001C, strain vps1, stronger effect = lower value 1.03 | S. cerevisiae deletion strains, locus YKR026C, strain gcn3, stronger effect = lower value 0.969 | S. cerevisiae deletion strains, locus YKR091W, strain srl3, stronger effect = lower value 0.978 | S. cerevisiae deletion strains, locus YLL001W, strain dnm1, stronger effect = lower value 0.995 | S. cerevisiae deletion strains, locus YLL026W, stronger effect = lower value 1 | S. cerevisiae deletion strains, locus YLL041C, strain sdh2, stronger effect = lower value 0.992 | S. cerevisiae deletion strains, locus YLR027C, strain aat2, stronger effect = lower value 0.996 | S. cerevisiae deletion strains, locus YLR039C, strain RIC1, stronger effect = lower value 0.834 | S. cerevisiae deletion strains, locus YLR058C, strain SHM2, stronger effect = lower value 1.01 | S. cerevisiae deletion strains, locus YLR102C, strain apc9, stronger effect = lower value 1.01 | S. cerevisiae deletion strains, locus YLR113W, strain HOG1, stronger effect = lower value 0.968 | S. cerevisiae deletion strains, locus YLR221C, strain rsa3, stronger effect = lower value 0.976 | S. cerevisiae deletion strains, locus YLR258W, strain gsy2, stronger effect = lower value 0.987 | S. cerevisiae deletion strains, locus YLR262C, strain YPT6 (second series), stronger effect = lower value 0.979 | S. cerevisiae deletion strains, locus YLR262C, strain YPT6, stronger effect = lower value 1.01 | S. cerevisiae deletion strains, locus YLR268W, strain sec22, stronger effect = lower value 1.04 | S. cerevisiae deletion strains, locus YLR320W, strain mms22, stronger effect = lower value 0.985 | S. cerevisiae deletion strains, locus YLR330W, strain CHS5, stronger effect = lower value 1.01 | S. cerevisiae deletion strains, locus YLR342W, strain FKS1 (second series), stronger effect = lower value 1.02 | S. cerevisiae deletion strains, locus YLR342W, strain FKS1, stronger effect = lower value 0.998 | S. cerevisiae deletion strains, locus YLR357W, strain rsc2, stronger effect = lower value 0.977 | S. cerevisiae deletion strains, locus YLR370C, strain arc18, stronger effect = lower value 0.991 | S. cerevisiae deletion strains, locus YLR371W, strain rom2, stronger effect = lower value 1.02 | S. cerevisiae deletion strains, locus YLR384C, strain iki3, stronger effect = lower value 0.998 | S. cerevisiae deletion strains, locus YLR418C, strain cdc73, stronger effect = lower value 1.02 | S. cerevisiae deletion strains, locus YML016C, strain PPZ1, stronger effect = lower value 1.04 | S. cerevisiae deletion strains, locus YML032C, strain rad52, stronger effect = lower value 1.03 | S. cerevisiae deletion strains, locus YML120C, strain ndi1, stronger effect = lower value 0.972 | S. cerevisiae deletion strains, locus YML124C, strain tub3, stronger effect = lower value 1.01 | S. cerevisiae deletion strains, locus YMR058W, strain fet3, stronger effect = lower value 0.981 | S. cerevisiae deletion strains, locus YMR078C, strain ctf18, stronger effect = lower value 1.01 | S. cerevisiae deletion strains, locus YMR125W, strain sto1, stronger effect = lower value 0.977 | S. cerevisiae deletion strains, locus YMR129W, stronger effect = lower value 0.989 | S. cerevisiae deletion strains, locus YMR205C, strain PFK2, stronger effect = lower value 1 | S. cerevisiae deletion strains, locus YMR223W, strain ubp8, stronger effect = lower value 1.01 | S. cerevisiae deletion strains, locus YMR231W, strain pep5, stronger effect = lower value 0.981 | S. cerevisiae deletion strains, locus YMR263W, strain SAP30, stronger effect = lower value 1.01 | S. cerevisiae deletion strains, locus YMR307W, strain GAS1, stronger effect = lower value 0.878 | S. cerevisiae deletion strains, locus YNL067W, strain RPL9B, stronger effect = lower value 1.01 | S. cerevisiae deletion strains, locus YNL071W, strain lat1, stronger effect = lower value 0.977 | S. cerevisiae deletion strains, locus YNL183C, strain NPR1, stronger effect = lower value 0.95 | S. cerevisiae deletion strains, locus YNL209W, strain ssb2, stronger effect = lower value 0.971 | S. cerevisiae deletion strains, locus YNL233W, strain BNI4, stronger effect = lower value 1.01 | S. cerevisiae deletion strains, locus YNL248C, strain rpa49, stronger effect = lower value 1 | S. cerevisiae deletion strains, locus YNL250W, strain rad50, stronger effect = lower value 1 | S. cerevisiae deletion strains, locus YNL271C, strain bni1, stronger effect = lower value 1.01 | S. cerevisiae deletion strains, locus YNL298W, strain CLA4, stronger effect = lower value 1.02 | S. cerevisiae deletion strains, locus YNL307C, strain MCK1, stronger effect = lower value 1.03 | S. cerevisiae deletion strains, locus YNL322C, strain KRE1 (second series), stronger effect = lower value 0.964 | S. cerevisiae deletion strains, locus YNR049C, strain mso1, stronger effect = lower value 0.981 | S. cerevisiae deletion strains, locus YNR052C, strain pop2, stronger effect = lower value 1.01 | S. cerevisiae deletion strains, locus YOL006C, strain TOP1, stronger effect = lower value 1 | S. cerevisiae deletion strains, locus YOL012C, strain htz1 1.35 | S. cerevisiae deletion strains, locus YOL147C, strain pex11, stronger effect = lower value 1.02 | S. cerevisiae deletion strains, locus YOR001W, strain rrp6, stronger effect = lower value 0.954 | S. cerevisiae deletion strains, locus YOR061W, strain CKA2, stronger effect = lower value 1 | S. cerevisiae deletion strains, locus YOR069W, strain VPS5, stronger effect = lower value 1.01 | S. cerevisiae deletion strains, locus YOR070C, strain gyp1, stronger effect = lower value 0.996 | S. cerevisiae deletion strains, locus YOR080W, strain dia2, stronger effect = lower value 0.981 | S. cerevisiae deletion strains, locus YOR083W, strain WHI5, stronger effect = lower value 0.966 | S. cerevisiae deletion strains, locus YOR106W, strain vam3, stronger effect = lower value 0.999 | S. cerevisiae deletion strains, locus YOR136W, strain idh2, stronger effect = lower value 1.01 | S. cerevisiae deletion strains, locus YOR144C, strain elg1, stronger effect = lower value 1.01 | S. cerevisiae deletion strains, locus YOR184W, strain ser1, stronger effect = lower value 1.03 | S. cerevisiae deletion strains, locus YOR231W, strain MKK1, stronger effect = lower value 0.996 | S. cerevisiae deletion strains, locus YOR265W, strain rbl2, stronger effect = lower value 0.997 | S. cerevisiae deletion strains, locus YOR270C, strain vph1, stronger effect = lower value 0.96 | S. cerevisiae deletion strains, locus YOR290C, strain snf2, stronger effect = lower value 0.993 | S. cerevisiae deletion strains, locus YOR316C, strain cot1, stronger effect = lower value 1 | S. cerevisiae deletion strains, locus YPL051W, strain arl3, stronger effect = lower value 1.01 | S. cerevisiae deletion strains, locus YPL078C, strain atp4, stronger effect = lower value 1.04 | S. cerevisiae deletion strains, locus YPL106C, strain sse1, stronger effect = lower value 0.976 | S. cerevisiae deletion strains, locus YPL240C, strain hsp82, stronger effect = lower value 0.983 | S. cerevisiae deletion strains, locus YPL256C, strain CLN2, stronger effect = lower value 0.984 | S. cerevisiae deletion strains, locus YPR119W, strain clb2, stronger effect = lower value 1.02 | S. cerevisiae deletion strains, locus YPR141C, strain kar3, stronger effect = lower value 1.02 | S. cerevisiae deletion strains, locus YPR163C, strain tif3, stronger effect = lower value 1.02 | S. cerevisiae deletion strains, locus YPR167C, strain met16, stronger effect = lower value 1.01 | S. cerevisiae deletion strains, strain wtn01, stronger effect = lower value 1.01 | S. cerevisiae strains, strain wild type, stronger effect = lower value 1.01
